This note sets out measurements from ChEMBL document CHEMBL1961873, “Compounds: GSK PKIS; Assays: Nanosyn kinase panel” (2012).

Test [1] has as its target T1, Serine/threonine-protein kinase Nek9 (Homo sapiens) (UniProt Q8TD19).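 Also: each value is a mean percent inhibition of NEK9.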
T1 sequence (whole entry): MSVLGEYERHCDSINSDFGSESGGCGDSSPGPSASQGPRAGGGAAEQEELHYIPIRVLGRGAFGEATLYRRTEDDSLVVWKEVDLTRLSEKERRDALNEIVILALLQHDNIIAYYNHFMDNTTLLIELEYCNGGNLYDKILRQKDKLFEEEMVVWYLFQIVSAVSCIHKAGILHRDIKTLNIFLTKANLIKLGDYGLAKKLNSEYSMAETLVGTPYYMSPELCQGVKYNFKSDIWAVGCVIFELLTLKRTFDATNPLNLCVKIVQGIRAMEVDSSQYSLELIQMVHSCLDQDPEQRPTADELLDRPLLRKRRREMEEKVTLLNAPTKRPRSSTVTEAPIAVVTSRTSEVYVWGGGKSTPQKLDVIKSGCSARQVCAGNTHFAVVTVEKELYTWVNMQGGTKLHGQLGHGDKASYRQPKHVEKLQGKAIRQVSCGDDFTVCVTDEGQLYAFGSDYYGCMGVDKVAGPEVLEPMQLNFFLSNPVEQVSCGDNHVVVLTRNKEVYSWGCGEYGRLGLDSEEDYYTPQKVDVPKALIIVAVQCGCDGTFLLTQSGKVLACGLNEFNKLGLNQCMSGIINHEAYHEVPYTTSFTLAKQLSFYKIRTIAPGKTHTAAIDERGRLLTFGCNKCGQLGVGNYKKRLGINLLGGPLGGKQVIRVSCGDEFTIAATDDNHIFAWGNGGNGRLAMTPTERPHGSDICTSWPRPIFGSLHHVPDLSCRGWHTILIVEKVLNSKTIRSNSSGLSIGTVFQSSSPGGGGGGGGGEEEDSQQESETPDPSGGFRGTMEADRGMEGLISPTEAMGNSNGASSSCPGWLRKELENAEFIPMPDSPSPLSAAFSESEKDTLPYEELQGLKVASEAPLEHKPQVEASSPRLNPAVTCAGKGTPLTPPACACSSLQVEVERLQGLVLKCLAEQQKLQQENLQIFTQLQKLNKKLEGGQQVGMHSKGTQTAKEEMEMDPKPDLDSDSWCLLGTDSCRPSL
The conditions noted are these: at 1 µM.

Test [2] deals with Serine/threonine-protein kinase PLK1 (Homo sapiens) (UniProt P53350). The settings on record: at 0.1 µM.
Sequence of Serine/threonine-protein kinase PLK1 (Homo sapiens) (P53350 whole entry): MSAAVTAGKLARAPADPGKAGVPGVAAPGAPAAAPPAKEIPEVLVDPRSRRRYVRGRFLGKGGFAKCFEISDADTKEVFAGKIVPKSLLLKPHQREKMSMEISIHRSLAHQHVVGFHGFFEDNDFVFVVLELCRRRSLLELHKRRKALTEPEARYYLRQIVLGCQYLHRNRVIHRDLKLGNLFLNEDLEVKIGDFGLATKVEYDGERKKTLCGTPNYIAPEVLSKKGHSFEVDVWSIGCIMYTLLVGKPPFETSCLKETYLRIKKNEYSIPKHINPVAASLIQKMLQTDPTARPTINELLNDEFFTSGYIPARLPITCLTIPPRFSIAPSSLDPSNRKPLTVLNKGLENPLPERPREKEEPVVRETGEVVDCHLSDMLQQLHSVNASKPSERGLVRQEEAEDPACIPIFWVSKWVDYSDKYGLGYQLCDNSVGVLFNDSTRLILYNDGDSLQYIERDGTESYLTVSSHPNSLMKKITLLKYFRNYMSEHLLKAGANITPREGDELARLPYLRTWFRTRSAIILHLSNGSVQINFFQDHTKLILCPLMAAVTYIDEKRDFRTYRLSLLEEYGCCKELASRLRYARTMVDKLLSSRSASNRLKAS
Test [3] has the same target. The conditions noted are these: at 1 µM.
The target in test [4] is T2, Dual specificity protein kinase TTK (Homo sapiens) (UniProt P33981).
T2 sequence (whole entry): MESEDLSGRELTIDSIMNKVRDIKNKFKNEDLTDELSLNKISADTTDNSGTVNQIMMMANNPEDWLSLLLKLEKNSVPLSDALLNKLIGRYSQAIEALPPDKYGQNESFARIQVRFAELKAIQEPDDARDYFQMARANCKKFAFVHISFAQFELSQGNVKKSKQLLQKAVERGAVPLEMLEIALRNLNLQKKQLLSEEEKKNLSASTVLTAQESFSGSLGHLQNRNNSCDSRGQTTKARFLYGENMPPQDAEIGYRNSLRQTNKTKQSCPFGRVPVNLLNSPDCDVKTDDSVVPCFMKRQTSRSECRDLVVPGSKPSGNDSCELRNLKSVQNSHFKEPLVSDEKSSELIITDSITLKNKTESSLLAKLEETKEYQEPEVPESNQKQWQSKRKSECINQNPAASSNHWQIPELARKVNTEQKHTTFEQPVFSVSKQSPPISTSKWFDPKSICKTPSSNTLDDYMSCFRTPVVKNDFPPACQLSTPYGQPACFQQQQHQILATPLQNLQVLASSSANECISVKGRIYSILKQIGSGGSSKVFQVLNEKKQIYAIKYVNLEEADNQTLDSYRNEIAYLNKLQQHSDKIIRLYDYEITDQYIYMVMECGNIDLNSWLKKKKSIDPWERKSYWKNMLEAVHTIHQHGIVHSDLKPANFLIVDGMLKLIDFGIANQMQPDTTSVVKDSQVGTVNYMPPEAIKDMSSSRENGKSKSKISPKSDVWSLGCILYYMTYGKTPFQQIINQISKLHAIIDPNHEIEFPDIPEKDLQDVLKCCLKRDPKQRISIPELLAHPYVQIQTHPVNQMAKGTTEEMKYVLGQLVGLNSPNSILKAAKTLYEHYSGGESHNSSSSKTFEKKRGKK
The settings on record: at 0.1 µM.

Test [5] relates to T3, Receptor-type tyrosine-protein kinase FLT3 (Homo sapiens), P36888 [D835Y].
T3 sequence (whole entry): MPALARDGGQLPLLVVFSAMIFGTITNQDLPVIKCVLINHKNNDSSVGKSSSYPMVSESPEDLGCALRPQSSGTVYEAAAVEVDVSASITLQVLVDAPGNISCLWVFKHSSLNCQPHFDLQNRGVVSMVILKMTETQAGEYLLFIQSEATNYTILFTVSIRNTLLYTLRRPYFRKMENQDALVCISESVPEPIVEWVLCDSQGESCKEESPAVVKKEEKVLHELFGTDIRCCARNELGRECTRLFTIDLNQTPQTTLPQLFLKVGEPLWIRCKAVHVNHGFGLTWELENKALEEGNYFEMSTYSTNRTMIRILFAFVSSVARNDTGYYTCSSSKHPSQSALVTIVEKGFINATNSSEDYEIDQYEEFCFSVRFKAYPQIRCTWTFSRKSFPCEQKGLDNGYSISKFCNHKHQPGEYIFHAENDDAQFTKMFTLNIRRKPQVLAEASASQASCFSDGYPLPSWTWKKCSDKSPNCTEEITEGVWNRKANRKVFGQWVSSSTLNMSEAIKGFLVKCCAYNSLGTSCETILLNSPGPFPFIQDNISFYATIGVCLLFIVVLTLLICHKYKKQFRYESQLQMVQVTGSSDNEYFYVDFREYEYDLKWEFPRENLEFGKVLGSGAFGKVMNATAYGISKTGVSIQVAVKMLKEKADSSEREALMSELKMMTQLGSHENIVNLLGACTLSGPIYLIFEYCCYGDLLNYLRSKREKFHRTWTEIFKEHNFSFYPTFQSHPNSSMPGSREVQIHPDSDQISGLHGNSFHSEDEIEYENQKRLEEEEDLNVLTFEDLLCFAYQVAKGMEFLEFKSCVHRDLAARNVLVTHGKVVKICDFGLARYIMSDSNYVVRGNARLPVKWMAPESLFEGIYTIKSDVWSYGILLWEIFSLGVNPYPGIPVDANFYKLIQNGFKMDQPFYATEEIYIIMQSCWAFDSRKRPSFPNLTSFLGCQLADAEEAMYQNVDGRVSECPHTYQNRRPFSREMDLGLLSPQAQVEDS
The settings on record: at 1 µM.

In test [6] the target is Vascular endothelial growth factor receptor 3 (Homo sapiens) (UniProt P35916). The conditions noted are these: at 0.1 µM.
Sequence of Vascular endothelial growth factor receptor 3 (Homo sapiens) (P35916 whole entry): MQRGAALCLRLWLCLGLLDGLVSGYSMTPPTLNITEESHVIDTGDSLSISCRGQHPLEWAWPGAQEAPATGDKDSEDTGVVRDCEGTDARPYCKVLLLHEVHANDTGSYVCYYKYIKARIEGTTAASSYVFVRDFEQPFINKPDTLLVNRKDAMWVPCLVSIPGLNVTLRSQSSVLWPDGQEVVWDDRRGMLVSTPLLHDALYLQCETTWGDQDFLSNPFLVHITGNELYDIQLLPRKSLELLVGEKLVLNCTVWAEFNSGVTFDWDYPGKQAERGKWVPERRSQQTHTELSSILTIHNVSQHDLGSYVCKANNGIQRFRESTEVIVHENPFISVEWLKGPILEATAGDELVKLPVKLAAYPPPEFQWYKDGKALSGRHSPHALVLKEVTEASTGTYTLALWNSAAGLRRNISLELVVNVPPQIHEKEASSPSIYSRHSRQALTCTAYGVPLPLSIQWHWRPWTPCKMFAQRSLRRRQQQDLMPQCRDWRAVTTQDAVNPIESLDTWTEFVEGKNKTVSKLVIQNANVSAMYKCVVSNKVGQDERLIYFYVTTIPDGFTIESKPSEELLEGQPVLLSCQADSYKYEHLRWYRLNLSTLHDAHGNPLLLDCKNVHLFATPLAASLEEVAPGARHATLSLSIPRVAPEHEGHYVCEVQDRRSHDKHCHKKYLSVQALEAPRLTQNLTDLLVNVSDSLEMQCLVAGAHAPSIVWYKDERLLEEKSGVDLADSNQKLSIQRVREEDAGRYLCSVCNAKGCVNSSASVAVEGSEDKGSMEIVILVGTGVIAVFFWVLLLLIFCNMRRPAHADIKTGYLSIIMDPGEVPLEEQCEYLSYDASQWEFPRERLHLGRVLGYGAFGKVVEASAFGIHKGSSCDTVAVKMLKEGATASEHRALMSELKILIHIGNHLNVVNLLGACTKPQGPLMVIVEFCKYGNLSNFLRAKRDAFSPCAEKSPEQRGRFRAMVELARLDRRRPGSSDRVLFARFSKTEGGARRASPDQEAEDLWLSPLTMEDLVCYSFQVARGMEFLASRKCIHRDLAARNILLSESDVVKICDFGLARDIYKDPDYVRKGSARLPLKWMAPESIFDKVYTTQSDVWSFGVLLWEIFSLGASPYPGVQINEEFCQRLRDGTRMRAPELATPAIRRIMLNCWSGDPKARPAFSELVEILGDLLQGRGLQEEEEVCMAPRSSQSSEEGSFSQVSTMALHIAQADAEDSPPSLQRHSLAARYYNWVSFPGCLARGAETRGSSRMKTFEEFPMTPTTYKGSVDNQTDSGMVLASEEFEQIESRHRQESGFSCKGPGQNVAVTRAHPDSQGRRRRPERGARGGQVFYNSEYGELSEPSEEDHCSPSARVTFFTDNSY
The target is the same in test [7]. The conditions noted are these: at 1 µM.
The target in test [8] is Macrophage colony-stimulating factor 1 receptor (Homo sapiens) (UniProt P07333). The settings on record: at 0.1 µM.
Sequence of Macrophage colony-stimulating factor 1 receptor (Homo sapiens) (P07333 whole entry): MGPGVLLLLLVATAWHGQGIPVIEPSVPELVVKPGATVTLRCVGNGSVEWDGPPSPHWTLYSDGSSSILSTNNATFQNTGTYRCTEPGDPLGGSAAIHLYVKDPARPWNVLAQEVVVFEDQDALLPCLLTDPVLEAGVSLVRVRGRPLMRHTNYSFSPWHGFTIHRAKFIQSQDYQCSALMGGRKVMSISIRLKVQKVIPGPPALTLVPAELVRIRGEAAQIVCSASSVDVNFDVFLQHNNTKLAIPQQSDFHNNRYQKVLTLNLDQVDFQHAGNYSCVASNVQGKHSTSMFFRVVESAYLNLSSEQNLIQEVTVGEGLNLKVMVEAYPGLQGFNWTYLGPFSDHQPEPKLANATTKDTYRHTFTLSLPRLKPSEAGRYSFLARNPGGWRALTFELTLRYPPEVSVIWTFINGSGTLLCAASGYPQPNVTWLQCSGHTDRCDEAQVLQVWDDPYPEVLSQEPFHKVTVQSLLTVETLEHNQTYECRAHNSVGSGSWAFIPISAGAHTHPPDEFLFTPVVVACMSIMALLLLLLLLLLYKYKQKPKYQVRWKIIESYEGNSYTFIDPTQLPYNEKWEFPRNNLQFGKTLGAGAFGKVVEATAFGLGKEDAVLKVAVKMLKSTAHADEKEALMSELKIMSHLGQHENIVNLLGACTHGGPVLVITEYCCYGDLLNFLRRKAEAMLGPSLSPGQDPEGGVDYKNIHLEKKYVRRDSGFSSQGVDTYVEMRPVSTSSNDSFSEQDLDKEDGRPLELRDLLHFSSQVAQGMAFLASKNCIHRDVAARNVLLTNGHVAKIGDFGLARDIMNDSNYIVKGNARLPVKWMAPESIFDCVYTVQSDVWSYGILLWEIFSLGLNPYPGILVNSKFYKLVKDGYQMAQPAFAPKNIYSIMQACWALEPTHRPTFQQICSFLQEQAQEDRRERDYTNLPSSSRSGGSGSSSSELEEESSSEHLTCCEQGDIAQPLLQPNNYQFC
Test [9] has the same target. The settings on record: at 1 µM.
Test [10] addresses Tyrosine-protein kinase Fyn (Homo sapiens) (UniProt P06241). The settings on record: at 0.1 µM.

A word on the inhibition: it is the relative decrease from the control value, in per cent.

Sequence of Tyrosine-protein kinase Fyn (Homo sapiens) (P06241 2-537 limits assumed): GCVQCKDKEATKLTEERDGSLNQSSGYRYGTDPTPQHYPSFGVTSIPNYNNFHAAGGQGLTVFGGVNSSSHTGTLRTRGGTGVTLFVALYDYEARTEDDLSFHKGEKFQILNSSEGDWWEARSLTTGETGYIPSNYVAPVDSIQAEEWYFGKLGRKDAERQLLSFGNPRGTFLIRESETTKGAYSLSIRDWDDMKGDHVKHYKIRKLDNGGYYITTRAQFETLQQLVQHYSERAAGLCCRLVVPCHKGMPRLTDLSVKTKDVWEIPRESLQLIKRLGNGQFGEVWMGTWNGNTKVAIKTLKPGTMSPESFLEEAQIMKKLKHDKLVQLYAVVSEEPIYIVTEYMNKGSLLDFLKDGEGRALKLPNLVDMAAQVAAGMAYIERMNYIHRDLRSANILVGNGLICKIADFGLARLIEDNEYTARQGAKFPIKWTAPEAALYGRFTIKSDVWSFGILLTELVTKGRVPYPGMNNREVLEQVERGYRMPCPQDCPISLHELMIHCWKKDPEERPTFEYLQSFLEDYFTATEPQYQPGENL

`CCn1c(-c2nonc2N)nc2cncc(C(=O)N3CCNCC3)c21`: the inhibition is 5.61% in test [1]; 5.97% in test [2]; 14.3% in test [3]; 12.2% in [4]; -1.93% in [5]; 5.86% in test [6]. For the same compound, the inhibition was found to be 7.52% in test [7], 4.42% in test [8], 5.74% in test [9] and 2.61% in test [10].

`CCn1c(-c2nonc2N)nc2c(C#CC(C)(C)O)nc(CN3CCCC3)cc21`: the inhibition in test [1] is 3.04%; in test [2], -0.39%; in test [3], -1.2%; in test [4], 1.71%; in test [5], 0.63%; in test [6] it was 0.61%. The inhibition in test [7] was 5.17%; in test [8] it was -0.03%; in test [9], 2.57%; in test [10], 2.94%.

For `COc1cc2c(cc1Nc1nc(N3CCc4ccccc43)c3cc[nH]c3n1)N(C(=O)CN(C)C)CC2`, the inhibition in [1] stood at 0.78%; in [2], 5.82%; in test [3] it was 25.4%; in test [4] it was 7.66%; in test [5], 2.32%; in [6], 12.9%. Further, the inhibition in test [7] is 13.7%; in test [8], 1.41%; in [9], 2.14%; in [10], -1.37%.

For `Fc1cccc(COc2ccc(Nc3ncnc4cc(-c5ccc[nH]5)sc34)cc2Cl)c1`, the inhibition in test [1] stood at 9.08%; in test [2], 3.81%; in [3], 3.54%; in test [4], 9.76%; in test [5] it was 1.35%; in test [8], 0.63%. The figures for the inhibition in test [9] and in test [10] were 8.96% and -2.98%, respectively.

As for `COc1ccc(COc2ccc(Cc3cnc(N)nc3N)cc2OC)cc1`, the inhibition in test [1] is -4.1%; in test [2], 0.21%; in test [3], 3.71%; in test [4], -2.66%; in test [5], -1.91%; in test [6], -2.95%. Also, the inhibition in [7] is -0.86%; in [10], 0.22%.

In the case of `CN(C)c1cc2c(Nc3ccc4nc(Cc5ccccc5)[nH]c4c3)ncnc2cn1`, the inhibition in test [1] was 10.6%; in [2] it was 6.15%; in [3], 6.34%; in test [4], 13.2%; in [5] it was -1.97%; in [6], 7.56%. The inhibition came out at 11.3% in test [7], 4.7% in test [8], 15.4% in test [9] and 4.62% in [10].

With `CC(=O)Nc1cccc(C#Cc2cncnc2Nc2ccc(OCc3cccc(F)c3)c(Cl)c2)n1`, the inhibition in [1] was 2.5%; in [2] it was -3.77%; in [3], -3.29%; in [4], -1.68%; in test [5], 2.36%; in test [6], -1.2%. Besides, the inhibition was -2.96% in test [7], 0.5% in [8], -0.39% in [9] and 1.08% in [10].

On to `Cc1cc(O)cc(C)c1/C=C/c1cncc(-c2nn[nH]n2)c1`, for which the inhibition was 8.64% in test [1]; 3.41% in [2]; 4.38% in test [3]; 7.11% in [4]; -0.25% in test [5]; -9.76% in test [6]. Moreover, the figures for the inhibition in test [8], in test [9] and in [10] were 8.02%, 36.1% and 3.99%, respectively.

As for `Cc1ccc(NC(=O)c2ccnc(N3CCCC3)c2)cc1-c1ccc(C(=O)NCC2CC2)cc1`, the inhibition was 6.52% in [1]; 3.7% in test [2]; 4.57% in test [3]; 15.4% in test [4]; 1.51% in [5]; -7.96% in test [6]. In addition, the inhibition was 1.57% in test [8], 2.74% in [9] and -2.42% in test [10].

On to `Cc1nn(C)c2cc(N(C)c3ccnc(Nc4cccc(S(N)(=O)=O)c4)n3)ccc12`, for which the inhibition came to 13.1% in [1]; 2.85% in [2]; 3.39% in test [3]; 13% in [4]; 11.9% in test [5]; 15.6% in test [6]. Besides, the inhibition turned out to be 62.9% in test [7], 75.5% in test [8], 93.9% in test [9] and 4.56% in test [10].
